Source: PubChem BioAssay AID1835 (Johns Hopkins Ion Channel Center, 2009)
Screen size: about 2,400 compounds; about 750 (31%) were called active.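 Rule for the calls: active = median signal gain over dofetilide-blocked control wells reaching their mean plus 3 SD, so readout 1 at least 0; inactive = the rest.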 Some of the results follow.

Target: Voltage-gated inwardly rectifying potassium channel KCNH2 (Homo sapiens) (UniProt Q12809)
Assay: modulators restoring hERG flux under dofetilide – cell-based, thallium flux, duplicate retest, dofetilide IC70, confirmation (AID 1835)
Conditions: hERG cell line, FluxOR thallium flux, dofetilide-blocked; at 10 µM; hits give high values

Chain of Voltage-gated inwardly rectifying potassium channel KCNH2 (Homo sapiens) (Q12809 whole entry, looked up): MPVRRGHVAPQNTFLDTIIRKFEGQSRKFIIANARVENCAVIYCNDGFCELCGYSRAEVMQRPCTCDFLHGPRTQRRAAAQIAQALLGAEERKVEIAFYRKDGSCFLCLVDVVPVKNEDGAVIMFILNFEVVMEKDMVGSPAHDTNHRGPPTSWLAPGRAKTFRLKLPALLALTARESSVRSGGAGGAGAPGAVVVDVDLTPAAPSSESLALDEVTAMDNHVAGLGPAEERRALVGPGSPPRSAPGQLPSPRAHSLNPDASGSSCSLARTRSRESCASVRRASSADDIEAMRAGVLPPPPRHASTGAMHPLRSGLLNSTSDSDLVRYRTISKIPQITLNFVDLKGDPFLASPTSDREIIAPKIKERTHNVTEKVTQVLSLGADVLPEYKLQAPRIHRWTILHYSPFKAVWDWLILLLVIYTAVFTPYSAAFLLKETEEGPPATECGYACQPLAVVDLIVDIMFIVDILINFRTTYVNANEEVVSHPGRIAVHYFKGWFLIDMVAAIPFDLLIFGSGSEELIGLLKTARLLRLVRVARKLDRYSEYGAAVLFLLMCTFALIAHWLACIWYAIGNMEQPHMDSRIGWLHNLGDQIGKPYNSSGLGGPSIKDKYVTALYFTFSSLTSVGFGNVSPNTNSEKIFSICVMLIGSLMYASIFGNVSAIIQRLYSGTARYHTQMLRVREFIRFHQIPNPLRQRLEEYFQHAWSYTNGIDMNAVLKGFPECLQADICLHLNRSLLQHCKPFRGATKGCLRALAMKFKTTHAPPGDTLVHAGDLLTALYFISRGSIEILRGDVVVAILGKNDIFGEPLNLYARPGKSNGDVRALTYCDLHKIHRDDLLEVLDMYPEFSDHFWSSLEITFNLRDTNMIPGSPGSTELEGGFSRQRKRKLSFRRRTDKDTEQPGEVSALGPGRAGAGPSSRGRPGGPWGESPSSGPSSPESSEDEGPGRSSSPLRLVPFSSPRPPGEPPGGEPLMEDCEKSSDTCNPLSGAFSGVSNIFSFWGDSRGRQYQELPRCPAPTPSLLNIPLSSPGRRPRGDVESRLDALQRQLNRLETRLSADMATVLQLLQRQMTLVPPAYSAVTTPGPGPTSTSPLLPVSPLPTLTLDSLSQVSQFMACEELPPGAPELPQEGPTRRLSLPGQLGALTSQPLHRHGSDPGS

Structure (SMILES)	activity increase over dofetilide control, less the hit threshold
CCN(CC)C(=S)NC(=O)c1ccc(OC)c(Br)c1	11% (active)
CC(C)CN1C(=O)/C(=C/c2ccco2)NC1=S	-26% (inactive)
Cc1ccc(CS(=O)(=O)c2ncc(Cl)c(C(=O)Nc3nnc(C)s3)n2)cc1	-19% (inactive)
CCOC(=O)c1c(C)[nH]c(C)c1S(=O)(=O)N1CCCCC1	4% (active)
Cc1cc(S(=O)(=O)N2CCOCC2)ccc1OCC(=O)NCc1ccco1	-7% (inactive)
Cc1nn(-c2cccc(C(F)(F)F)c2)c(Cl)c1/C=N/Nc1cccc(C(=O)O)c1	-28% (inactive)
COC(=O)Sc1nnc(-c2ccc(Br)cc2)o1	-2% (inactive)
CN(C)S(=O)(=O)c1cccc(C(=O)Nc2cccnc2)c1	-6% (inactive)
CNC(=O)c1c(O)c2cccc3c2n(c1=O)CC3	-17% (inactive)
COc1ccc(OC)c(NC(=O)C(=O)NNC(=O)c2cccs2)c1	8% (active)
O=C(NC(=S)Nc1cccc(Cl)c1)c1cncc(Br)c1	-10% (inactive)
O=C(NCC1CCS(=O)(=O)C1)Oc1ccccc1 (configuration not stated)	-15% (inactive)
CC(Nc1ccc(F)cc1)=[N+](C)CCNS(=O)(=O)c1ccc(Cl)cc1	-3% (inactive)
COc1cc(/C=C2/OC(=O)c3cc([N+](=O)[O-])ccc32)cc(OC)c1OC	-10% (inactive)
CCOc1cccc(C(=O)Nc2ccc3[nH]ncc3c2)c1	-18% (inactive)
CC(Sc1n[nH]c(=O)[nH]c1=O)C(=O)OCc1ccccc1 (configuration not stated)	-11% (inactive)
CC(=O)Nc1nc2c(F)cccc2s1	-15% (inactive)
COc1ccc(NC(=O)c2ccccc2SC)cc1OC	-18% (inactive)
COc1cc(Cl)cc(C(c2c(C(=O)O)[nH]c3ccccc23)c2c(C(=O)O)[nH]c3ccccc23)c1O	-20% (inactive)
Cn1c(=O)c2sc3c(c2n(CC(=O)Nc2ccccc2)c1=O)COC(C)(C)C3	-12% (inactive)
CN(NC1OC(=O)c2ccccc21)c1ccccc1[N+](=O)[O-] (configuration not stated)	-4% (inactive)
CCCc1nnc(NC(=O)CN2CCOCC2)s1	-19% (inactive)
CCC(C)(C(=O)NC1CCCC1)N(Cc1ccco1)C(=O)c1ccccn1 (configuration not stated)	-13% (inactive)

Structure (SMILES)	activity increase over dofetilide control, less the hit threshold
COC(=O)c1ccccc1NC(=O)C1CCCN(S(C)(=O)=O)C1 (configuration not stated)	-17% (inactive)
O=C(Nc1ccc(Oc2cccnc2)cc1)c1cccc([N+](=O)[O-])c1	-6% (inactive)
CCOC(=O)C1CCN(C(=O)CCS(=O)(=O)c2ccc3c(c2)CCN3C(=O)CC)CC1	-17% (inactive)
O=C(CCC(=O)Nc1ccccc1)NNC(=O)c1ccco1	-12% (inactive)
CSc1nsc(SCC(=O)Nc2ccccc2C(=O)O)n1	2% (active)
O=C(NC(=S)Nc1ccc(C(F)(F)F)cc1)c1csnn1	60% (active)
CCOC(=O)C1CCCCN1Cc1ccc(F)cc1 (configuration not stated)	-14% (inactive)
CC(C(=O)N1CCN(c2ccc([N+](=O)[O-])cc2)CC1)N1C(=O)C2CC=CCC2C1=O (configuration not stated)	-9% (inactive)
Cc1ccc(-c2cccc(C3CC=CC4C3C(=O)N(Cc3ccccc3)C4c3ccc4ccccc4c3)c2)cc1 (configuration not stated)	-1% (inactive)
Cc1ccc(/C=N/NC(=O)c2cc3ccccc3cc2O)o1	37% (active)
CC1(C)CC(NC(=O)c2ccc(Cl)cc2Cl)CC(C)(C)N1	2% (active)
CNC(=O)c1cc(C(=O)c2ccc(F)cc2C(F)(F)F)c[nH]1	-7% (inactive)
CCc1noc(C)c1C(=O)N1CCCC(N2CCN(c3ccccc3F)CC2)C1 (configuration not stated)	-1% (inactive)
O=C(NC(=S)N1CCc2ccccc21)c1ccco1	-11% (inactive)
O=C(CSc1ncnc2c1cnn2-c1ccc(Cl)cc1)NCc1ccc2c(c1)OCO2	-2% (inactive)
N#Cc1ccc(-c2nc3ccc(Br)cc3c(=O)n2O)cc1	1% (active)
COc1cc(/C=N/Nc2nc(N3CCCC3)nc(N3CCCC3)n2)ccc1OCc1ccccc1F	-34% (inactive)
COc1cc(NC(=O)c2cc(-c3cccnc3)nc3ccc(C)cc23)c(OC)cc1Cl	-17% (inactive)
CCCCN(C(=O)CC1CCCC1)c1c(N)n(CC(C)C)c(=O)[nH]c1=O	-4% (inactive)
CCN(CC)C(=O)CN1C(=O)C2CC=C(Cl)CC2C1=O (configuration not stated)	-15% (inactive)
CCC(C)(C)NC(=O)c1ccc(Sc2nncn2C)c([N+](=O)[O-])c1	-4% (inactive)
CC(C)N1CC(C(=O)Nc2ccc(Cl)c(Cl)c2)CC1=O (configuration not stated)	-8% (inactive)
OCCN1CCN(c2ncnc3c2sc2nc(N4CCOCC4)c4c(c23)CCC4)CC1	-27% (inactive)

Structure (SMILES)	activity increase over dofetilide control, less the hit threshold
CSc1nc(C)c2c(n1)N(c1ccc(C(C)C)cc1)CC2	-9% (inactive)
COC(=O)c1sc(NC(=S)NC(=O)c2ccccc2F)nc1C	-3% (inactive)
O=C1C=C(c2ccccc2)OC(=O)C1C(=O)c1ccccc1 (configuration not stated)	-4% (inactive)
COc1cc(Cl)c(C)cc1NC(=O)CSc1sc2c(O)cc(=O)[nH]c2c1C#N	1% (active)
CCOc1ccc(Nc2ccc([N+](=O)[O-])c3nonc23)cc1	-6% (inactive)
C=CCn1c(SCC(N)=O)nc2scc(-c3ccc(C)o3)c2c1=O	-19% (inactive)
C=CCN(CC=C)C(=S)NC(=O)c1ccc(C)c(Br)c1	100% (active)
COc1cccc(-c2cc(C(F)(F)F)nc(N3CCCCC3)n2)c1	-17% (inactive)
Cc1cc(SCC(=O)c2cccc([N+](=O)[O-])c2)nc(=O)[nH]1	-9% (inactive)
O=C(COc1ccccc1)Nc1ccc(S(=O)(=O)Nc2ccccn2)cc1	-18% (inactive)
CCOC(=O)c1sc(NC(=S)NC(=O)c2ccccc2)nc1C	36% (active)
O=c1c2cc(Br)ccc2nc(-c2ccc(Cl)cc2)n1O	101% (active)
O=C(NC(=S)N1CCc2ccccc21)c1ccccc1	43% (active)
Oc1c(N=NC(=S)Nc2ccccc2F)c2ccccc2n1Cc1ccc(F)cc1	32% (active)
Cc1nnc(NC(=O)C2CCCN(S(=O)(=O)c3ccccc3C(F)(F)F)C2)s1 (configuration not stated)	4% (active)
CC1(C)CC(=O)c2c(nn(-c3ccccc3)c2-c2ccncc2)C1	-7% (inactive)
C/C(=N\Nc1nc(C)c(C)s1)c1ccc([N+](=O)[O-])cc1	22% (active)
CCOc1ccccc1NC(=O)C(=O)CC(=O)c1cccc(OC)c1	7% (active)
CCC1Nc2ncnc(N3CCOCC3)c2N(Cc2ccc(C)cc2)C1=O (configuration not stated)	-16% (inactive)
Cn1c(NNC(=O)C(c2ccccc2)c2ccccc2)cc(=O)n(C)c1=O	7% (active)
Cc1ccc2nc(NC(=S)NC(=O)c3cccs3)sc2c1	10% (active)
C[n+]1ccccc1/C=C/c1ccc(C#N)cc1	6% (active)
Cc1cccc(NC(=S)NC(=O)c2ccco2)c1C	52% (active)

Structure (SMILES)	activity increase over dofetilide control, less the hit threshold
Cc1cc(C)c(S(=O)(=O)c2ccccc2)c(OC(=O)c2c(F)cccc2Cl)n1	-30% (inactive)
O=C(Nc1ccccc1)N1CCSc2cc(Cl)ccc21	-1% (inactive)
O=C(C1CC1)N1N=C(c2ccccc2)CC1(O)C(F)(F)C(F)(F)F (configuration not stated)	-11% (inactive)
CCOC(=O)c1c(NS(=O)(=O)c2ccc(Br)cc2)sc2c1CCC2	68% (active)
CCCCNC(=S)NNC(=O)c1ccc2c(c1)OCO2	-13% (inactive)
CC1=C(C#N)C(Nc2cc(C)ccn2)(C(F)(F)F)C(=O)N1 (configuration not stated)	-10% (inactive)
CC(=O)c1ccc(N2CCN(C(=O)Cc3ccccc3)CC2)c(F)c1	-15% (inactive)
COc1ccc(CN2CCn3ncc(C(=O)Nc4ccccc4)c3C2=O)cc1	-16% (inactive)
Cc1ccc(C)c(NC(=O)CCN2C(=O)[C@@H]3Cc4ccccc4CN3C2=O)c1	-17% (inactive)
CCN(CC)S(=O)(=O)c1cc(OC)ccc1N=Nc1ccc(O)c2ncccc12	27% (active)
CCOC(=O)N1CCN(C(=O)c2ccc(CN(c3ccc(C)c(C)c3)S(C)(=O)=O)cc2)CC1	8% (active)
COC(=O)c1c(NC(=O)c2ccco2)sc2c1C(C(=O)OC)CC2 (configuration not stated)	-18% (inactive)
CC(=O)N1c2ccc(N=Cc3cc(Br)cc(Br)c3O)cc2CC1C (configuration not stated)	-5% (inactive)
CCCCc1c(O)nc(SCC(=O)N2CCOCC2)[nH]c1=O	-10% (inactive)
N#Cc1ccc(OCc2nnc(-c3ccc([N+](=O)[O-])cc3)o2)cc1	-3% (inactive)
O=C(O)CNC(=O)c1ccc(NC(=O)/C(=C/c2ccccc2)NC(=O)c2ccco2)cc1	-13% (inactive)
CCOC(=O)N/N=C/C=C/c1ccccc1[N+](=O)[O-]	4% (active)
O=S(=O)(Nc1ccc(Cc2ccncc2)cc1)c1ccc(Cl)c(Cl)c1	-6% (inactive)
Cn1cc(CCC(=O)N2CCCC(Nc3ccc(F)cc3)C2)cn1 (configuration not stated)	-13% (inactive)
Cc1ccc(C(=O)CC(=O)c2cc(Cl)ccc2O)cc1	8% (active)
O=C(CN1CCN(c2ccccc2O)CC1)NC(=O)NCc1ccco1	-17% (inactive)
CCC(=O)Nc1ccc(C(=O)NNC(=O)c2cc([N+](=O)[O-])cc([N+](=O)[O-])c2)cc1	-13% (inactive)
O=C(NC(=S)Nc1cccnc1)c1cc2ccccc2o1	21% (active)
